Most compounds without a hit are left out; they make up all but 2.8% or so of the library.
HTT ATP protect: Huntington cell model cytoprotection by ATP luminescence; AID 1471; Potency, µM (series often up to 56.4 µM), inactives show cytoprotection (ATP increase), actives largely listed as activators; PC12 HTT-Q103 induced, cytoprotection, ATP luminescence, 40 h; 0.14% of 230,000 active; note: % of control where 0% means no effect; nearly all actives have a fitted effect of over 45% in size
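Stable PC12 Q103-GFP cells in serum-supplemented, phenol red-free DMEM; induction by tebufenozide at 100 nM final; compound dose series; cell viability quantified luminescently from ATP.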
HttQ103 aggreg: mutant huntingtin aggregation inhibition; PC12 HttQ103-GFP aggregates, Acumen cytometry, 40 h; Potency, µM (highest dose often 46.1 µM), for inactives: top-dose activity change, negative = inhibition, hits mostly inhibitors; 1.1% of 220,000 active; AID 1688; note: % is set by controls: 0 for no effect and ±100 for the full control effect; nearly all actives have a fitted effect of over 60% in size
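PC12/HTTQ103-GFP, ecdysone-inducible; teb 100 nM; cpd qHTS titration; GFP aggregates read on laser cytometer, Ex 488/Em 500-530 nm.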
HepG2 viability: kills HepG2 cells in TGF-b inhibitor counter-screen | Potency, µM (series often up to 46.1 µM), inactives show at the top dose activity change, negative = cytotoxicity, actives largely listed as cytotoxic | 0.76% of 410,000 active | HepG2 CAGA-GFP viability, ATP luminescence, 18 h | AID 588856
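CellTiter-Glo luminescence gave cytotoxicity after 18 hours at 37 degrees C. The cells were HepG2 CAGA-GFP in 1% FBS DMEM, stimulated with 500 pg/mL TGF-beta after compound addition. %Activity was normalised to no-cell wells (complete cell-killing) and DMSO (no toxicity), and curves were fitted and classified.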
TGFb SMAD3 inh: inhibitors of TGF-b signaling; HepG2 CAGA-GFP TGF-b/SMAD3 reporter, GFP fluorescence, 18 h; TGF-beta stimulated, 500 pg/mL final; Potency, µM (series often up to 46.1 µM), without a hit: top-dose activity, negative = inhibition, hits mostly inhibitors; 1.2% of 410,000 active; AID 588855; note: % is set by controls: 0 for no effect and ±100 for the full control effect; nearly all actives have a fitted effect of over 65% in size
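First, reporter cells (HEPG2 CAGA-GFP) rested 2 h at 37 degrees C. Next, compounds were pinned in and TGF-beta added to 500 pg/mL final. After 18 h, GFP was imaged per cell and summed per well.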
S2 tox: reduces viability in counter-screen for ATXN expression inhibitors. Potency, µM (titrated, usually from 56.7 µM), usual class: cytotoxic. 0.49% of 400,000 active. S2 cells (HEK-293 line with an ATXN2-luciferase reporter) viability, CellTiter-Fluor protease fluorescence, 24 h; note: nearly all actives have a fitted effect of over 40% in size
ATXN2 expr inh: inhibitors of ATXN2 expression. HEK-293 ATXN2-luciferase reporter, luminescence, 24 h. Potency, µM (top dose mostly 57 µM), for the others: at the top dose activity change, negative = inhibition, actives largely listed as inhibitors. 0.72% of 360,000 active. AID 1745845; note: % is set by controls: 0 for no effect and ±100 for the full control effect; nearly all actives have a fitted effect of over 55% in size
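ATXN2-luciferase reporter cells (luciferase flanked by upstream and downstream ATXN2 gene portions) were treated 24 h at 37 °C with compounds at up to 57 uM. SteadyGlo luminescence gave expression; GF-AFC fluorescence gave viability.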
The depositor's hits bear a star; [ ] = remark or other dose. Calls come from the whole dose curve; as a rule, active = well fitted curve in the direction sought with a large enough effect; inconclusive = small, poorly fitted or top-dose-only effect, or another doubt; inactive = no such curve, though single readings can be large; an effect the other way counts as inactive or inconclusive. Potency is the fitted concentration of half-maximal effect.

Cc1ncc2c(c1CNC(=O)c1cncs1)CCN(C(=O)c1cccc(-c3cccc(F)c3)c1)C2 was read as S2 tox inactive.
For COC(=O)C(C(=O)OC)C(Cc1cc(F)cc(F)c1F)NC=O (stereo not drawn) the results were HTT ATP protect -38%.
`CCN1CCN(C(=O)c2ccc3c(c2)N(Cc2ccc(C)cc2)CCS3)CC1` gave HepG2 viability -26%, TGFb SMAD3 inh -12% and S2 tox inconclusive.
For COc1ccc(N2CCN(C(=O)c3cn(C4CCCCC4)c(=O)c4c3c3ccccc3n4C)CC2)cc1 the results were HepG2 viability -86%, TGFb SMAD3 inh inconclusive, S2 tox 11µM* and ATXN2 expr inh -8%.
For CCc1cc2c(nc1CC)CCN(CC/C(C)=N/OC[C@@H](O)[C@@H]1O[C@@H]3OC(C)(C)O[C@@H]3[C@H]1O)C2 the results were HTT ATP protect -5%[10 µM].
Screening COc1ccc(-c2cn(Cc3ccc4ccccc4c3)nn2)cc1 returned HepG2 viability -8%, TGFb SMAD3 inh -10%, S2 tox inactive and ATXN2 expr inh -3%.
For Cn1c2ccccc2c2cc(C(=O)N3CCOc4ccc(C(C)(O)CCn5cccn5)cc4C3)ccc21 (stereo not drawn) the results were S2 tox inactive.
For CCCCCOC(=O)Cn1c(=O)oc2ccccc21 the results were HTT ATP protect -4%, HttQ103 aggreg -5%, HepG2 viability 1%, TGFb SMAD3 inh 11%, S2 tox inactive and ATXN2 expr inh -24%.
Screening COc1ccc(CCNc2ncnc3nc[nH]c23)cc1 returned HepG2 viability -5% and TGFb SMAD3 inh 5%.
`COc1ccc(C2CC(=O)Oc3c(C(CCN4CCCC(C)C4)c4ccc(N(C)C)cc4)c(OC)cc(OC)c32)cc1` (stereo not drawn) gave HTT ATP protect 3%[10 µM], HttQ103 aggreg 26%[9.22 µM], HepG2 viability -22%, TGFb SMAD3 inh -6%, S2 tox 8.9µM* and ATXN2 expr inh -1%.
`CN(C)CCCNC(=O)/C(=C\c1ccc(-c2ccc(Br)cc2)o1)NC(=O)c1ccccc1` gave HTT ATP protect -13%[10 µM], HttQ103 aggreg -24%, HepG2 viability 11µM*, TGFb SMAD3 inh inconclusive, S2 tox inactive and ATXN2 expr inh inconclusive.
COc1cc(N=c2ssnc2Cl)cc(OC)c1 was read as HTT ATP protect 12%, HttQ103 aggreg 10µM*, HepG2 viability -3%, TGFb SMAD3 inh inconclusive, S2 tox inconclusive and ATXN2 expr inh -22%.
COc1cc(/C=N/NC(=O)c2cc3ccccc3cc2O)ccc1OCCN1CCCCC1 was read as HttQ103 aggreg 20µM*, HepG2 viability -10%, TGFb SMAD3 inh -5%, S2 tox inconclusive and ATXN2 expr inh -33%.
Screening O=C(COc1ccc(-c2ccccc2)cc1)N/N=C/c1cc(O)ccc1Br returned HTT ATP protect -2%[10 µM], HttQ103 aggreg -5%, HepG2 viability -63%, TGFb SMAD3 inh 13µM*, S2 tox inconclusive and ATXN2 expr inh -6%.
Cc1ccc2cc(CNC(C)CO)c(N3CCC(O)CC3)nc2c1 (stereo not drawn) was read as S2 tox inactive.
Cc1ccc(C2=Nc3ccc(Cl)cc3OC2)cc1 was read as ATXN2 expr inh 38%.
CC(C)(C)n1ncc2c(=O)n(Cc3c(F)cc(Cl)cc3F)cnc21 was read as HepG2 viability -18% and TGFb SMAD3 inh -15%.
For O=C1c2ccccc2C(=O)N1c1ccccn1 the results were HepG2 viability -32% and TGFb SMAD3 inh -12%.
`COc1ccc(NC(=O)Nc2nnc(-c3ccncc3)s2)cc1` gave HTT ATP protect -23%, HttQ103 aggreg 20µM*, HepG2 viability -24%, TGFb SMAD3 inh inconclusive, S2 tox inactive and ATXN2 expr inh 4%[11.3 µM].
`c1ccc(CN2CCC(Nc3ncnc4sccc34)CC2)cc1` gave HTT ATP protect -33%, HttQ103 aggreg 10µM*, HepG2 viability -6%, TGFb SMAD3 inh 14% and S2 tox inactive.
For O=[N+]([O-])/C=C/c1cn(Cc2ccc(F)cc2)c2ccccc12 the results were HTT ATP protect -103%, HttQ103 aggreg inconclusive, HepG2 viability -59%, TGFb SMAD3 inh 7.9µM*, S2 tox inconclusive and ATXN2 expr inh inconclusive.
For COc1ccc(-c2ccc(OC)c(C3C4C=CCCC4(C)C(=O)N3Cc3ccccc3)c2)cc1 (stereo not drawn) the results were HepG2 viability 1% and TGFb SMAD3 inh -4%.
CCc1cc(C(=O)NNC(=O)CCl)sc1C was read as HTT ATP protect inconclusive, HttQ103 aggreg inconclusive, HepG2 viability -31%, TGFb SMAD3 inh 1% and S2 tox 28µM*.
For C=Cc1ccc(Cn2c(C(=O)O)c(CNCCc3ccco3)c3ccc(C)cc32)cc1 the results were HepG2 viability -76%, TGFb SMAD3 inh inconclusive and ATXN2 expr inh -32%.
O=C(NC1CCCc2ccccc21)C1CCN(c2c3c(nc4ncnn24)CCC3)CC1 (stereo not drawn) was read as HTT ATP protect 5%, HttQ103 aggreg -17%, HepG2 viability -1%, TGFb SMAD3 inh -17%, S2 tox inactive and ATXN2 expr inh -10%.
For Cc1ccc(S[C@@H](CCN2CC[C@H](C(C)(C)C)CCC2=O)c2ccccc2)cc1 the results were HepG2 viability 13µM*, TGFb SMAD3 inh inconclusive, S2 tox inconclusive and ATXN2 expr inh 0%.
For CCCCN(C)c1nc(-c2ccco2)c2c(c1C#N)CC(C)(C)OC2 the results were HTT ATP protect 3%, HttQ103 aggreg 17%, HepG2 viability -48%, TGFb SMAD3 inh inconclusive, S2 tox inactive and ATXN2 expr inh 22µM*.
For CCCCOc1ccccc1NC(=O)Cn1c(-c2nonc2N)nc2ccccc21 the results were HTT ATP protect -6%[10 µM], HttQ103 aggreg -4%, HepG2 viability -20%, TGFb SMAD3 inh inconclusive, S2 tox 14µM* and ATXN2 expr inh inconclusive.
